Experimental data from PubChem BioAssay (NCATS).
Inconclusive results are not listed. Calls of active or inactive are those of the source. Calls come from the whole dose curve; as a rule, active = well fitted curve in the direction sought with a large enough effect; inconclusive = small, poorly fitted or top-dose-only effect, or another doubt; inactive = no such curve, though single readings can be large; an effect the other way counts as inactive or inconclusive.

What was measured:
NIH3T3 = experiment: qHTS assay to identify novel small-molecules to repurpose for Merkel cell carcinoma treatment (AID 1296009); conditions: MCC and control cell lines, CellTiter-Glo viability, 72 h; at 44.8 µM (top of the series) unless noted; note: nearly all actives have a fitted effect of over 60% in size
How it was run: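 Dose-response viability screen; 72 hr exposure at 37 degree celsius; CellTiter-Glo added, 10 min room temperature, luminescence read; RLUs scaled between no-cell and DMSO wells.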

C33A = experiment: Primary qHTS to identify gynecologic anti-cancer compounds using libraries of approved drugs and bioactive compounds (AID 1345084); conditions: Gynecologic cancer cell panel viability, ATPlite luminescence, 48 h; series mostly up to 57.5 µM; note: % is set by controls: 0 for no effect and ±100 for the full control effect; nearly all actives have a fitted effect of over 55% in size
How it was run: (§1)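 Measured: luminescence after ATPlite addition (15 min, RT). Exposure: 48 h, 37 C, 5% CO2.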

CAOV3 = experiment: as above; conditions: Gynecologic cancer cell panel viability, ATPlite luminescence, 48 h; series mostly up to 57.5 µM
How it was run: as §1

CASKI = experiment: as above; conditions: Gynecologic cancer cell panel viability, ATPlite luminescence, 48 h; series mostly up to 57.5 µM
How it was run: as §1

Es-2 = experiment: as above; conditions: Gynecologic cancer cell panel viability, ATPlite luminescence, 48 h; series mostly up to 57.5 µM
How it was run: as §1

HeLa = experiment: as above; conditions: Gynecologic cancer cell panel viability, ATPlite luminescence, 48 h; series mostly up to 57.5 µM
How it was run: as §1

Hek293T = experiment: as above; conditions: Gynecologic cancer cell panel viability, ATPlite luminescence, 48 h, control line for the selectivity index; series mostly up to 57.5 µM
How it was run: as §1

JEG-3 = experiment: as above; conditions: Gynecologic cancer cell panel viability, ATPlite luminescence, 48 h; series mostly up to 57.5 µM
How it was run: as §1

OV90 = experiment: as above; conditions: Gynecologic cancer cell panel viability, ATPlite luminescence, 48 h; series mostly up to 57.5 µM
How it was run: as §1

PA-1 = experiment: as above; conditions: Gynecologic cancer cell panel viability, ATPlite luminescence, 48 h; series mostly up to 57.5 µM
How it was run: as §1

SKOV3 = experiment: as above; conditions: Gynecologic cancer cell panel viability, ATPlite luminescence, 48 h; series mostly up to 57.5 µM
How it was run: as §1

Tov-21-G = experiment: as above; conditions: Gynecologic cancer cell panel viability, ATPlite luminescence, 48 h; series mostly up to 57.5 µM
How it was run: as §1

Tov112D = experiment: as above; conditions: Gynecologic cancer cell panel viability, ATPlite luminescence, 48 h; series mostly up to 57.5 µM
How it was run: as §1

CC(C)c1ccc(CO)cc1O[C@@H]1O[C@H](CO)[C@@H](O)[C@H](O)[C@H]1O
inactive: outcome (NIH3T3) | Potency (C33A) | Potency (CAOV3) | Potency (CASKI) | Potency (Es-2) | Potency (HeLa) | Potency (Hek293T) | Potency (JEG-3) | Potency (OV90) | Potency (PA-1) | Potency (SKOV3) | Potency (Tov-21-G) | Potency (Tov112D)

COC(=O)C12CCC(C)C(C)C1C1=CCC3C4(C)CCC(OC(C)=O)C(C)(C)C4CCC3(C)C1(C)CC2 (centres undefined)
inactive: outcome (NIH3T3) inactive [at 17.4 µM] | Potency (C33A) | Potency (CAOV3) | Potency (CASKI) | Potency (Es-2) | Potency (HeLa) | Potency (Hek293T) | Potency (JEG-3) | Potency (OV90) | Potency (PA-1) | Potency (SKOV3) | Potency (Tov-21-G) | Potency (Tov112D)

COc1ccc(C2(O)c3ccccc3NC(=O)C2O)cc1 (centres undefined)
inactive: outcome (NIH3T3) | Potency (C33A) | Potency (CAOV3) | Potency (CASKI) | Potency (Es-2) | Potency (HeLa) | Potency (Hek293T) | Potency (JEG-3) | Potency (OV90) | Potency (PA-1) | Potency (SKOV3) | Potency (Tov-21-G) | Potency (Tov112D)

CC(O)/C=C/C1OC(=O)CC1Nc1ccc(C(=O)O)cc1 (centres undefined)
inactive: outcome (NIH3T3) | Potency (C33A) | Potency (CAOV3) | Potency (CASKI) | Potency (Es-2) | Potency (HeLa) | Potency (Hek293T) | Potency (JEG-3) | Potency (OV90) | Potency (PA-1) | Potency (SKOV3) | Potency (Tov-21-G) | Potency (Tov112D)

C[C@H](CCC(=O)O)[C@H]1CC[C@H]2[C@@H]3C[C@H](O)[C@@H]4C[C@H](O)CC[C@]4(C)[C@H]3CC[C@]12C
inactive: outcome (NIH3T3) | Potency (C33A) | Potency (CAOV3) | Potency (CASKI) | Potency (Es-2) | Potency (HeLa) | Potency (Hek293T) | Potency (JEG-3) | Potency (OV90) | Potency (PA-1) | Potency (SKOV3) | Potency (Tov-21-G) | Potency (Tov112D)

CCNCc1nc2c(N)nc3ccccc3c2n1CC(C)(C)O
inactive: outcome (NIH3T3) | Potency (C33A) | Potency (CAOV3) | Potency (CASKI) | Potency (Es-2) | Potency (HeLa) | Potency (Hek293T) | Potency (JEG-3) | Potency (OV90) | Potency (PA-1) | Potency (SKOV3) | Potency (Tov-21-G) | Potency (Tov112D)

Cc1c2cc(c(C(=O)O)c1C)OC1OC(C(O)C(O)C1O)C(O)C(O)C1OC(O2)C(O)C(O)C1O (centres undefined)
inactive: outcome (NIH3T3) inactive [at 17.4 µM] | Potency (C33A) | Potency (CAOV3) | Potency (CASKI) | Potency (Es-2) | Potency (HeLa) | Potency (Hek293T) | Potency (JEG-3) | Potency (OV90) | Potency (PA-1) | Potency (SKOV3) | Potency (Tov-21-G) | Potency (Tov112D)

O=C(OC1C=C(CO)C2C(OC3OC(CO)C(O)C(O)C3O)OC=CC12)c1ccc(O)cc1 (centres undefined)
inactive: outcome (NIH3T3) inactive [at 17.4 µM] | Potency (C33A) | Potency (CAOV3) | Potency (CASKI) | Potency (Es-2) | Potency (HeLa) | Potency (Hek293T) | Potency (JEG-3) | Potency (OV90) | Potency (PA-1) | Potency (SKOV3) | Potency (Tov-21-G) | Potency (Tov112D)

Cn1nnc(-c2ccc(-c3ccc(N4C[C@H](CO)OC4=O)cc3F)cn2)n1
inactive: outcome (NIH3T3) | Potency (C33A) | Potency (CAOV3) | Potency (CASKI) | Potency (Es-2) | Potency (HeLa) | Potency (Hek293T) | Potency (JEG-3) | Potency (OV90) | Potency (PA-1) | Potency (SKOV3) | Potency (Tov-21-G) | Potency (Tov112D)

C=C(C(=O)OC)C1C(O)CC2(C)C(=O)CCC(O)(CO)C2C1O (centres undefined)
inactive: outcome (NIH3T3) | Potency (C33A) | Potency (CAOV3) | Potency (CASKI) | Potency (Es-2) | Potency (HeLa) | Potency (Hek293T) | Potency (JEG-3) | Potency (OV90) | Potency (PA-1) | Potency (SKOV3) | Potency (Tov-21-G) | Potency (Tov112D)

CC(O)/C=C/C1(O)C(C)C(O[C@@H]2O[C@H](CO)[C@@H](O)[C@H](O)[C@H]2O)C(O)CC1(C)C (some centres undefined)
inactive: outcome (NIH3T3) inactive [at 17.4 µM] | Potency (C33A) | Potency (CAOV3) | Potency (CASKI) | Potency (Es-2) | Potency (HeLa) | Potency (Hek293T) | Potency (JEG-3) | Potency (OV90) | Potency (PA-1) | Potency (SKOV3) | Potency (Tov-21-G) | Potency (Tov112D)

CC1OC(OC2C(C)OC(OC3C(O)C(CO)OC(O[C@H]4CC[C@@]5(C)C(CC[C@]6(C)C5CC=C5C7[C@@H](C)[C@H](C)CC[C@]7(C(=O)O)CC[C@]56C(=O)O)C4(C)C)C3O)C(O)C2O)C(O)C(O)C1O (some centres undefined)
inactive: outcome (NIH3T3) inactive [at 9.27 µM] | activity change, negative = cytotoxicity (C33A) -5.63% [at 11.6 µM] | activity change, negative = cytotoxicity (CAOV3) 10.5% [at 11.6 µM] | activity change, negative = cytotoxicity (CASKI) 1.59% [at 11.6 µM] | activity change, negative = cytotoxicity (Es-2) 1.92% [at 11.6 µM] | activity change, negative = cytotoxicity (HeLa) 9.15% [at 11.6 µM] | activity change, negative = cytotoxicity (Hek293T) -7.85% [at 11.6 µM] | activity change, negative = cytotoxicity (JEG-3) -5.03% [at 11.6 µM] | activity change, negative = cytotoxicity (OV90) 0.765% [at 11.6 µM] | activity change, negative = cytotoxicity (PA-1) -0.273% [at 11.6 µM] | activity change, negative = cytotoxicity (SKOV3) -6.75% [at 11.6 µM] | activity change, negative = cytotoxicity (Tov-21-G) -0.483% [at 11.6 µM] | activity change, negative = cytotoxicity (Tov112D) 2.5% [at 11.6 µM]

COC(=O)c1cc(OC)cc(OC)c1C(=O)c1c(OC)cc2c(c1O)C1CCCC(C)(O2)O1 (centres undefined)
inactive: outcome (NIH3T3) inactive [at 17.4 µM] | Potency (C33A) | Potency (CAOV3) | Potency (CASKI) | Potency (Es-2) | Potency (HeLa) | Potency (Hek293T) | Potency (JEG-3) | Potency (OV90) | Potency (PA-1) | Potency (SKOV3) | Potency (Tov-21-G) | Potency (Tov112D)
